Screens from PubChem BioAssay.
Sampled rows, rich in hits. Any-hit rate of the full collection: about 19%.
uPA surface inh: qHTS for Inhibitors of Cell Surface uPA Generation | cell surface uPA generation assay, qHTS | Potency, µM (doses to about 38.3 µM), for the others: at the highest dose activity change, negative = inhibition, actives largely listed as inhibitors | actives 0.31% (n = 330,000) | AID 540303, 2011; active means well fitted inhibition curve with a large enough effect; inconclusive means small, poorly fitted or top-dose-only effect; inactive means no such curve, though single readings can be large or run the other way; tested in mouse RAW 264.7 cells; further: potency means the concentration at half of the fitted maximal effect; nearly all actives have a fitted effect of over 55% in size
HT1080 IDH1KD tx: qHTS for induction of synthetic lethality in tumor cells producing 2HG: qHTS for the HT-1080-IDH1KD cell line; AID 686971, 2013; actives 2% (n = 360,000); Potency, µM (top dose mostly 46.1 µM), without a hit: at the highest dose activity, negative = toxicity, usual class: cytotoxic; HT-1080 IDH1 knockdown viability, ATP luminescence, 48 h;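 further: potency means the concentration at half of the fitted maximal effect; 0% = DMSO wells and -100% = cell-free medium wells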
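IDH1KD HT-1080 cells, 750/well, RPMI + 5% FBS; compound pinned after 2 h settling; 48 h, 37 °C; CellTiter-Glo luminescence; % activity normalised to DMSO and no-cell wells; curves fitted, classed by r2 and efficacy.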
HT1080NT lethal: qHTS for induction of synthetic lethality in tumor cells producing 2HG: qHTS for the HT-1080-NT fibrosarcoma cell line; AID 686970, 2013; actives 1.6% (n = 360,000); Potency, µM (top dose mostly 46.1 µM), without a hit: top-dose activity, negative = less viability, most hits filed as cytotoxic; HT-1080-NT fibrosarcoma viability, CellTiter-Glo ATP luminescence, 48 h;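 further: NT is the 2HG producing partner of a matched IDH1 knockdown line; potency means the concentration at half of the fitted maximal effect; 0% = DMSO-treated cells and -100% = media-only wells without cells; nearly all actives have a fitted effect of over 55% in size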
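Luminescent CellTiter-Glo readout after 48 hours of compound exposure at 37 degrees C defined viability of HT-1080-NT cells. Activity was normalized to DMSO wells and cell-free media wells; concentration-response curves were fitted and assigned curve classes.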
TDP1 cell noCPT: qHTS for Inhibitors of human tyrosyl-DNA phosphodiesterase 1 (TDP1): qHTS in cells in absence of CPT; DT40 Tdp1-/- hTDP1 cells, no CPT, ATP luminescence, 48 h; Potency, µM (top dose mostly 46.2 µM), without a hit: at the highest dose activity change, negative = growth inhibition, hits mostly inhibitors; actives 15% (n = 420,000); AID 686978, 2013; further: potency means the concentration at half of the fitted maximal effect; nearly all actives have a fitted effect of over 55% in size
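A cellular qHTS used chicken DT40 cells lacking endogenous Tdp1 but carrying stably transfected human TDP1. Compounds were applied without camptothecin, and cell growth kinetics were judged by ATP-dependent luminescence after ≥48 hr.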
IL1B secr inh: qHTS for Inhibitors of Inflammasome Signaling: IL-1-beta AlphaLISA Primary Screen | AID 743279, 2014 | activity change, % at 57.5 µM | THP-1 LPS/ATP IL-1B secretion, AlphaLISA, 16 h; stronger effect = lower value | actives 4.7% (n = 360,000); in the data active means activity change below about -50%; inconclusive means mostly about -30% to -49%
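Secreted IL-1B measured by AlphaLISA bead assay after 16 h compound exposure of THP-1 cells; compounds (final up to 57.5 uM) added 1 h before LPS (250 ng/mL) and ATP (1.25 mM) stimulation; lower signal means less secretion.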
TDP1 cell CPT: qHTS for Inhibitors of human tyrosyl-DNA phosphodiesterase 1 (TDP1): qHTS in cells in presence of CPT | chicken DT40 Tdp1-/-;hTDP1 cells + 20 nM CPT, ATP luminescence, 48 h | Potency, µM (highest dose often 46.2 µM), for the others: top-dose activity change, negative = growth inhibition, actives largely listed as inhibitors | actives 12% (n = 420,000); further: potency means the concentration at half of the fitted maximal effect; nearly all actives have a fitted effect of over 55% in size
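Chicken DT40 Tdp1-/- cells complemented with human TDP1, 400 cells/well, exposed to compounds plus 20 nM camptothecin for at least 48 h at 37 C; viability read as ATP content by CellTiter-Glo luminescence.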
Numbers without * were called inactive; ? = inconclusive; . = not tested or not shown; [ ] = remark or other dose. Unless noted, the call rests on the fitted dose curve; in most records, active means well fitted curve in the direction sought with a large enough effect; inconclusive means small, poorly fitted or top-dose-only effect, or another doubt; inactive means no such curve, though single readings can be large; an effect the other way counts as inactive or inconclusive. Unless noted, on the % scale 0 is the no-effect control and ±100 the full control effect.

SMILES	uPA surface inh	HT1080 IDH1KD tx	HT1080NT lethal	TDP1 cell noCPT	IL1B secr inh	TDP1 cell CPT
CC(=O)c1ccc(NC(=O)C(C)N2CCN(C/C=C/c3ccccc3)CC2)cc1 (stereo not drawn)	-3.2%	-1.2%	-12.2%	?	-1.8	-15.6%
Cc1nn(Cc2cccc(F)c2)c(C)c1NC(=O)c1c(Cl)cnn1C	-1.0%	-3.0%	-1.5%	?	-7.2	-28.0%
COc1cccc(OC)c1C(=O)N1CCNCC1	3.5%	-2.8%	3.4%	-5.3%	11.8	-24.3%
COC(=O)c1ccc(NC(=O)C(=O)NCC(c2cccnc2)N2CCc3ccccc32)cc1 (stereo not drawn)	.	.	.	16.4µM*	.	14.6µM*
COc1ccc(-c2cc(C(=O)Nc3ccn(Cc4ccc(C)cc4)n3)no2)cc1OC	.	.	.	-19.1%	.	-20.7%
COc1ccc2c(c1)C(C)=CC(C)(C)N2S(=O)(=O)c1ccc(NC(C)=O)cc1	-15.2%	?	?	2.31µM*	66.6	5.8µM*
O=C(c1ccc(CS(=O)c2ccccc2Cl)o1)N1CCN(c2cccc(Cl)c2)CC1 (stereo not drawn)	.	.	.	0.517µM*	.	0.259µM*
COc1cccc(Cn2c(=O)c(C)nc3cnc(N4CCOCC4)nc32)c1	.	.	.	-14.1%	.	9.8%
Cc1ccc(C(=O)Nc2ccccc2N2CCCCC2)o1	-1.8%	-1.6%	-3.9%	?	45.5	25.9µM*
c1ccc(CCNc2ccc3c(c2)Cc2ccccc2-3)nc1	-1.3%	-23.3%	-16.3%	?	-3.4	9.3%
O=[N+]([O-])c1ccccc1S(=O)(=O)Nc1cccnc1	0.4%	25.8%	22.9%	-20.4%	14.1	-18.0%
Oc1ccc(C[C@H]2CNC(=S)N2CC2CCCN2C[C@H](Cc2ccc(O)cc2)N2C[C@H](Cc3ccccc3)N(CC3CCCCCC3)C2=S)cc1 (stereo partly drawn)	-23.7%	-21.7%	-10.9%	4.11µM*	-65.8*	10.3µM*
Cc1cccn2c(=O)c(C(=O)NCCc3ccccc3)cnc12	.	.	.	?	.	-26.5%
CN1CCN(c2nc3cc(C(F)(F)F)ccc3n3cccc23)CC1	-11.7%	23.1µM*	?	20.6µM*	?	?
COc1ccc(NS(=O)(=O)c2ccc3c(c2)CC(C)N3C(C)=O)c(OC)c1 (stereo not drawn)	.	.	.	20.6µM*	.	18.4µM*
CC(=O)Nc1ccc(N2C(C(C)=O)=NN(c3ccc(Cl)cc3)C2c2sccc2C)cc1 (stereo not drawn)	.	7.94µM*	?	23.1µM*	-7.1	23.1µM*
CCOC(=O)C1CCCN(C(=O)c2[nH]c3ccc(OC)cc3c2C)C1 (stereo not drawn)	5.0%	1.0%	-2.0%	29.2%	0.0	-9.8%
O=C(Nc1ccc2c(c1)CCCN2C(=O)c1cccs1)c1ccccc1C(F)(F)F	.	.	.	23.1µM*	.	?
COC(=O)N1CCC2(CCCN(C(=O)Nc3ccccc3)C2)CC1	.	.	.	5.0%	.	3.0%
COC(=O)C1=C(C)NC(=S)NC1c1ccc(-c2cc(Cl)ccc2Cl)o1 (stereo not drawn)	6.5%	?	?	5.8µM*	33.1	6.51µM*
CC1CC(C)CN(C(=O)C2CCN(S(=O)(=O)c3cccs3)CC2)C1 (stereo not drawn)	0.1%	10.8%	11.5%	?	-4.1	0.2%
